For one assay, the system named is MCC-26. The experiment in a line: qHTS assay to identify novel small-molecules to repurpose for Merkel cell carcinoma treatment (AID 1296009). Further: nearly all actives have a fitted effect of over 60% in size. To be noted: MCC and control cell lines, CellTiter-Glo viability, 72 h; series mostly up to 46 µM. A digest of the protocol:
(§1)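 After compound transfer in DMSO, plates were kept 72 hr at 37 degree celsius. Luminescent ATP signal from CellTiter-Glo served as viability measure, normalized against DMSO and no-cell controls.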
(In general: Quantitative high-throughput screening tests each substance at several concentrations.)

Another assay concerns MKL-1. Described as above. To be noted: MCC and control cell lines, CellTiter-Glo viability, 72 h; series mostly up to 46 µM. The gist of the method: as §1
A general note: Cellular ATP, detected with luciferase, serves as a proxy for viable cell number.

In the next assay the test system is MKL-2. The assay is described as above. To be noted: MCC and control cell lines, CellTiter-Glo viability, 72 h; series mostly up to 46 µM. A digest of the protocol:
as §1

The subject of the next assay is UISO. The description is as above. To be noted: MCC and control cell lines, CellTiter-Glo viability, 72 h; series mostly up to 46 µM. The gist of the method:
as §1

Another assay deals with WaGa. The description is as above. The note with it: MCC and control cell lines, CellTiter-Glo viability, 72 h; series mostly up to 46 µM. The gist of the method: as §1
For the next assay, the system named is C33A. The experiment in a line: Primary qHTS to identify gynecologic anti-cancer compounds using libraries of approved drugs and bioactive compounds (AID 1345084). Further: nearly all actives have a fitted effect of over 55% in size. To be noted: Gynecologic cancer cell panel viability, ATPlite luminescence, 48 h; series mostly up to 57.5 µM. A digest of the protocol: (§2)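 Cytotoxicity screen measuring ATP content by luciferase luminescence. Each compound is applied at five concentrations for 48 h at 37 C with 5% CO2.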

In a further assay the test system is CAOV3. The description is as above. To be noted: Gynecologic cancer cell panel viability, ATPlite luminescence, 48 h; series mostly up to 57.5 µM. A digest of the protocol: as §2
Another assay relates to CASKI. The assay is described as above. The note with it: Gynecologic cancer cell panel viability, ATPlite luminescence, 48 h; series mostly up to 57.5 µM. A digest of the protocol: as §2
The subject of another assay is Es-2. The description is as above. To be noted: Gynecologic cancer cell panel viability, ATPlite luminescence, 48 h; series mostly up to 57.5 µM. A digest of the protocol:
as §2

The next assay has as its system HeLa. The description is as above. To be noted: Gynecologic cancer cell panel viability, ATPlite luminescence, 48 h; series mostly up to 57.5 µM. The gist of the method:
as §2

Another assay has as its system Hek293T. The description is as above. To be noted: Gynecologic cancer cell panel viability, ATPlite luminescence, 48 h, control line for the selectivity index; series mostly up to 57.5 µM. The gist of the method: as §2
A further assay deals with JEG-3. The assay is described as above. The note with it: Gynecologic cancer cell panel viability, ATPlite luminescence, 48 h; series mostly up to 57.5 µM. The gist of the method: as §2
In the next assay the test system is OV90. The description is as above. The note with it: Gynecologic cancer cell panel viability, ATPlite luminescence, 48 h; series mostly up to 57.5 µM. The gist of the method: as §2
The subject of the next assay is PA-1. The assay is described as above. To be noted: Gynecologic cancer cell panel viability, ATPlite luminescence, 48 h; series mostly up to 57.5 µM. The gist of the method:
as §2

For the next assay, the system named is SKOV3. Described as above. The note with it: Gynecologic cancer cell panel viability, ATPlite luminescence, 48 h; series mostly up to 57.5 µM. The gist of the method: as §2
Another assay has as its system Tov-21-G. Described as above. The note with it: Gynecologic cancer cell panel viability, ATPlite luminescence, 48 h; series mostly up to 57.5 µM. A digest of the protocol: as §2
A further assay relates to Tov112D. The description is as above. The note with it: Gynecologic cancer cell panel viability, ATPlite luminescence, 48 h; series mostly up to 57.5 µM. A digest of the protocol:
as §2

A short description of assay [1]: Drug repurposing screens with cells derived from glioblastoma tumor samples (AID 1345199). Further: nearly all actives have a fitted effect of over 40% in size. Further: potency means the concentration at half of the fitted maximal effect. The note with it: GBM patient neurospheres viability, ATP luminescence, 48 h. A digest of the protocol: (§3)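 Four patient lines of CD133+ GBM neurospheres were screened at several concentrations; hits were retested in those lines plus three slower-growing GBM lines, using 48-hour treatment and ATP-based viability.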

The test system of a further assay is astro. The assay is described as above. To be noted: viability, ATP luminescence, 48 h; series mostly up to 45.9 µM. A digest of the protocol:
as §3

Another assay concerns NIH3T3. The experiment in a line: qHTS assay to identify novel small-molecules to repurpose for Merkel cell carcinoma treatment (AID 1296009). Further: nearly all actives have a fitted effect of over 60% in size. The note with it: MCC and control cell lines, CellTiter-Glo viability, 72 h; at 44.8 µM (top of the series) unless noted. A digest of the protocol:
as §1

Where [2] appears, read: at 45.9 µM (top of the series), tumour line B.
Setting [3] is: at 45.9 µM (top of the series), tumour line D.
The mark [4] stands for this setting: at 46 µM (top of the series), tumour line A.
Setting [5] is: at 46.1 µM (top of the series), tumour line C.

Several values for one entry are separate records, joined by “and”; a condition that tells them apart may be missing. Identical values can stand only once. Results filed as inconclusive are left out. A number with no mark means an inactive call. Activity calls are given as the source filed them. The call rests on the fitted dose curve; in most records, active means well fitted curve in the direction sought with a large enough effect; inconclusive means small, poorly fitted or top-dose-only effect, or another doubt; inactive means no such curve, though single readings can be large; an effect the other way counts as inactive or inconclusive.
On the % scale 0 is the no-effect control and ±100 the full control effect.

On to `C#CCN(C)Cc1ccccc1`, for which the Potency entry in the assay with MCC-26, with MKL-1, with MKL-2, with UISO, with WaGa and in the assay on C33A was “inactive” each time. Further, the Potency result in the assay on CAOV3, in the assay on CASKI, in the assay with Es-2, with HeLa, with Hek293T and with JEG-3 was “inactive” throughout. In addition, the Potency entry with OV90, with PA-1, in the assay with SKOV3, with Tov-21-G, with Tov112D and in the assay with astro was “inactive” in each case. Besides, the activity, negative = cell killing in assay [1] (at 20 µM (top of the series), tumour line C) was -8.08%; in assay [1] (at 21.2 µM (top of the series), tumour line B), -12.4%; in assay [1] (at 21.2 µM (top of the series), tumour line D) it was -7.66%; in assay [1] (at 21.3 µM (top of the series), tumour line A), -32.1%.

With `CCCCc1ncc(/C=C(\Cc2cccs2)C(=O)O)n1Cc1ccc(C(=O)O)cc1`, the Potency entry with MCC-26, in the assay on MKL-1, in the assay with MKL-2, in the assay with UISO, in the assay with WaGa and in the assay with C33A was “inactive” each time. Also, the Potency entry in the assay with CAOV3, in the assay with CASKI, in the assay with Es-2, in the assay with HeLa, in the assay with Hek293T and with JEG-3 was “inactive” each time. Also, the Potency entry with OV90, with PA-1, with SKOV3, with Tov-21-G, in the assay with Tov112D and with astro was “inactive” throughout. The activity, negative = cell killing in assay [1] (setting [2]) is -7.78%; in [1] (setting [3]), 9.77%; in assay [1] (setting [4]), -19.8%; in assay [1] (setting [5]), -1.88%.

With `C[C@@H](O)[C@H](N)C(=O)O`, the Potency result with MCC-26, in the assay on MKL-1, in the assay with MKL-2, in the assay on UISO, in the assay with WaGa and in the assay on C33A was “inactive” throughout. Also, the Potency result in the assay on CAOV3, with CASKI, with Es-2, in the assay with HeLa, with Hek293T and in the assay on JEG-3 was “inactive” in each case. Further, the Potency result in the assay on OV90, in the assay with PA-1, in the assay on SKOV3, with Tov-21-G, in the assay with Tov112D and in the assay on astro was “inactive” each time. The activity, negative = cell killing in [1] (setting [2]) was -15.7%; in [1] (setting [3]), -16.8%; in assay [1] (setting [4]) it was -29.7%; in assay [1] (setting [5]), 2.15%.

Consider `COc1ccc2[nH]c(S(=O)Cc3ncc(C)c(OC)c3C)nc2n1` (stereo not drawn), for which the Potency entry in the assay on MCC-26, in the assay with MKL-1, in the assay on MKL-2, in the assay on UISO, with C33A and in the assay on CASKI was “inactive” throughout. Besides, the Potency result with Es-2, with HeLa, in the assay with Hek293T, in the assay on JEG-3, in the assay on OV90 and in the assay with PA-1 was “inactive” in each case. Besides, the Potency result in the assay on SKOV3, with Tov-21-G, with Tov112D and with astro was “inactive” in each case. Also, the molecule was called inactive in the assay on NIH3T3. The activity, negative = cell killing in [1] (setting [2]) was -28.9%; in assay [1] (setting [3]), -21.6%. Besides, the Potency in assay [1] (tumour line A) was 11.2 µM (active).

With `Cc1cc2nc3c(=O)[nH]c(=O)nc-3n(C[C@H](O)[C@H](O)[C@H](O)CO)c2cc1C`, the Potency result in the assay with MCC-26, with MKL-1, in the assay on MKL-2, in the assay with UISO, in the assay on WaGa and with C33A was “inactive” each time. Also, the Potency entry in the assay on CAOV3, in the assay on CASKI, with Es-2, in the assay with HeLa, in the assay with Hek293T and in the assay on JEG-3 was “inactive” each time. The Potency entry with OV90, with PA-1, in the assay on SKOV3, in the assay with Tov-21-G, with Tov112D and in the assay with astro was “inactive” each time. In addition, the activity, negative = cell killing is -19.3% and -6.89% in assay [1] (setting [2]); -1.31% and -6.94% in [1] (setting [3]); -12.8% and -5.49% in assay [1] (setting [4]); -0.108% and 21.1% in [1] (setting [5]).
